Screening data from PubChem.
RXFP1 ag = agonists of human relaxin receptor RXFP1 | Q9HBX9 | HEK293T-RXFP1 cAMP TR-FRET, 30 min; response scale: percent of porcine relaxin response, buffer zero | Potency, µM (top dose mostly 57.5 µM), usual class: activators | 370,000 tested, 0.3% active; note: nearly all actives have a fitted effect of over 60% in size
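HEK293 cells stably expressing RXFP1, treated 30 min at 37C with compounds plus PDE4 inhibitor Ro 20174; cAMP measured by HTRF TR-FRET. Normalized to buffer and 29 nM porcine relaxin; EC50 by Hill fit.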
Tb PFK inh = T. brucei PFK enzyme inhibition. O15648. T. brucei PFK, ADP-Glo luminescence. Potency, µM (doses to about 57.5 µM), most hits filed as inhibitors. 330,000 tested, 0.17% active; note: nearly all actives have a fitted effect of over 60% in size
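In TEA buffer at pH 8.0 with 5 mM MgCl2, enzyme (1.25 nM) converted F6P (0.5 mM) and ATP (0.1 mM) for 45 min at room temperature. ADP product was read by luciferase luminescence.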
gsp antagonist = antagonists of gsp mutant (McCune-Albright syndrome); 340,000 tested, 0.4% active; Potency, µM (top dose mostly 76.9 µM), most hits filed as inhibitors; gsp-mutant cells, cAMP HTRF, 30 min; calls by dose curve; cell line not stated here;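 note: intracellular cAMP measured with PDE inhibitor Ro 20-1724 present during compound exposure; nearly all actives have a fitted effect of over 65% in size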
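G418-selected cells were plated in DMEM/10% FBS for 16-24 h at 37C, then treated with compounds plus the PDE inhibitor […] (300 uM solution added) for 30 min at 37C. Intracellular cAMP was measured by HTRF after 30 min lysis at room temperature.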
p53 reactivation = restores transcriptional activity of mutant p53; H1299 p53-A138V BP100-luciferase reporter, luminescence, 24 h; Potency, µM (titrated, usually from 92.2 µM), usual class: activators; 320,000 tested, 0.063% active; note: nearly all actives have a fitted effect of over 45% in size
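p53-null H1299 cells stably carrying temperature-sensitive p53-A138V and a BP100-luciferase reporter were pinned with compounds (4-point, 1:5 series) and held 24 hrs at 37 deg C. Luminescence was read 10 min after detection reagent.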
RXFP1 antag = blocks the human relaxin receptor RXFP1 | activity change, negative = inhibition, % at 57.5 µM | HEK293-RXFP1, relaxin-stimulated cAMP HTRF, 30 min; stronger effect = lower value | Q9HBX9 | 350,000 tested, 0.59% active;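 active = activity change of -60% or lower, but not beyond a set lower limit; inconclusive = change between -60% and -40%, or beyond the set limit; inactive = change above -40%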
gsp ag = agonists of gsp mutant (McCune-Albright syndrome). Potency, µM (doses to about 76.9 µM), usual class: activators. gsp mutant cells, cAMP HTRF, 30 min. 340,000 tested, 0.13% active; active = well fitted activation curve with a large enough effect; inconclusive = small, poorly fitted or top-dose-only effect, or another doubt; inactive = no such curve, though single readings can be large or run the other way; cell line not stated here;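 note: phosphodiesterase inhibitor Ro 20-1724 added with compounds to block cAMP breakdown; nearly all actives have a fitted effect of over 60% in size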
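Cells stably selected in G418 were plated at 2000/well, grown 16-24 hr, then given compounds in DMSO with the PDE inhibitor […] (300 uM solution added) for 30 min at 37C; cAMP was read by HTRF.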
Numbers stand for hits; [ ] = dose if it differs, or a comment. This is a sample that favours compounds with a hit; in the whole collection about 1.1% have one here. Unless noted, calls come from the whole dose curve; as a rule, active = well fitted curve in the direction sought with a large enough effect; inconclusive = small, poorly fitted or top-dose-only effect, or another doubt; inactive = no such curve, though single readings can be large; an effect the other way counts as inactive or inconclusive.

Results for CCOC(=O)c1c(C)[nH]sc1=S ?
RXFP1 ag: 25µM; Tb PFK inh: inactive; gsp antagonist: inactive; p53 reactivation: inactive; RXFP1 antag: inactive; gsp ag: inactive[15.4 µM]

What do the screens show for `COc1ccc(N(CC(=O)Nc2ccc(C)cc2C)S(=O)(=O)c2c(C)n[nH]c2C)cc1`?
RXFP1 ag: inactive; Tb PFK inh: inactive; gsp antagonist: inactive; p53 reactivation: inactive; RXFP1 antag: inactive; gsp ag: inactive

How did Cc1ccc(C2CC(c3cccs3)=NN2C(=O)CCl)cc1 (stereo unspecified) do in these assays?
RXFP1 ag: inactive; Tb PFK inh: inactive; gsp antagonist: inactive; p53 reactivation: inactive; RXFP1 antag: inactive; gsp ag: inactive[15.4 µM]

What do the screens show for `O=C(Nc1sc2c(c1C(=O)O)CCC2)c1ccccc1`?
RXFP1 ag: inactive; Tb PFK inh: inactive; gsp antagonist: 22µM; p53 reactivation: inconclusive; RXFP1 antag: inactive; gsp ag: inactive

What do the screens show for `Cc1ccc(Nc2nc3nonc3[nH]c2=O)cc1C`?
RXFP1 ag: inactive; Tb PFK inh: inactive; gsp antagonist: inactive; p53 reactivation: inconclusive; RXFP1 antag: inactive; gsp ag: inactive

What do the screens show for `COc1cccc(-n2nnc3c(=O)n(CC(=O)NCC4CCCO4)cnc32)c1` (stereo unspecified)?
RXFP1 ag: inactive; Tb PFK inh: inactive; gsp antagonist: inactive; p53 reactivation: inactive; RXFP1 antag: inactive; gsp ag: 11µM

How did CC(C)(C)c1ccc(C(=O)Nc2ccc3nc(SCC(=O)N4CCCC4)sc3c2)cc1 do in these assays?
RXFP1 ag: inactive; RXFP1 antag: -101

What do the screens show for `O=C(Cc1ccccc1)N/N=C/c1cc(Br)cc(Cl)c1O`?
RXFP1 ag: inactive; Tb PFK inh: inactive; gsp antagonist: inactive; p53 reactivation: inactive; RXFP1 antag: -62.8; gsp ag: inactive[15.4 µM]

Results for O=C1C2CCCN2C(c2ccc(Br)cc2)N1c1ccc(F)cc1 (stereo unspecified) ?
RXFP1 ag: inactive; Tb PFK inh: inactive; gsp antagonist: 50µM; p53 reactivation: inactive; gsp ag: inactive

Results for CCOc1ccc(CNC(=O)c2oc3c(c2C)-c2nn(Cc4cccc(Cl)c4)cc2CC3)cc1 ?
RXFP1 ag: inactive; RXFP1 antag: -78.3

Results for COc1ccccc1N1C(=O)C2ON(c3ccccc3)C(c3ccc(N(C)C)cc3)C2C1=O (stereo unspecified) ?
RXFP1 ag: inactive; Tb PFK inh: inactive; p53 reactivation: inactive

How did CCOC(=O)c1ccc2c(c1)C1C=CCC1C(C(=O)O)N2 (stereo unspecified) do in these assays?
RXFP1 ag: inactive; Tb PFK inh: 19µM; p53 reactivation: inactive

Results for Cc1ccn2c(Nc3ccc4c(c3)OCO4)c(-c3ccccn3)nc2c1 ?
RXFP1 ag: inactive; Tb PFK inh: inactive; gsp antagonist: inconclusive; p53 reactivation: 20µM; RXFP1 antag: inactive; gsp ag: inactive[15.4 µM]

Results for Cc1ccc(S(=O)(=O)c2ccc([N+](=O)[O-])o2)cc1 ?
gsp antagonist: inactive; RXFP1 antag: -60; gsp ag: inactive

What do the screens show for `O=C(Nc1nc(-c2cccc(Br)c2)cs1)Oc1ccccc1`?
RXFP1 ag: inactive; Tb PFK inh: inactive; gsp antagonist: inactive; p53 reactivation: inconclusive; RXFP1 antag: inactive; gsp ag: inactive

Results for O=c1cc(-c2ccccc2)[nH]n1-c1ccccc1 ?
gsp antagonist: inactive; RXFP1 antag: -73; gsp ag: inactive

How did c1ccc(Nc2nc(-c3ccccn3)cs2)cc1 do in these assays?
RXFP1 ag: inactive; gsp antagonist: inactive; RXFP1 antag: inconclusive; gsp ag: inactive[15.4 µM]

Results for Cc1cccc(OCC(=O)N(Cc2ccc(N(C)C)cc2)Cc2ccco2)c1C ?
RXFP1 ag: inactive; RXFP1 antag: inactive
